Here are results for 11 compounds from PubChem BioAssay (EPA / NIEHS).

Inconclusive results are not listed. Calls of active or inactive are those of the source. The calls were made as follows: active = hit-call score of the fitted dose curve at least 0.9, where 1 is the maximum; inconclusive = response in the unintended direction; inactive = score below 0.9.

By AC50 is commonly meant the concentration giving half of the maximal activity seen.

In this experiment the target is rat Peripheral-type Benzodiazepine Receptor (PBR), Tspo (gene 24230) (UniProt P16257). Put plainly: NVS_MP_rPBR: NovaScreen (NVS) Membrane Protein Assay for rat Peripheral-type Benzodiazepine Receptor (PBR) (AID 2283335). On the procedure: NVS_MP_rPBR is a biochemical, single-readout assay that uses extracted gene-proteins from Rat kidney membranes in a tissue-based cell-free assay. Measurements were taken 1 hour after chemical dosing in a 48-well plate.NVS_MP_rPBR is one of one assay component(s) measured or calculated from the NVS_MP_rPBR assay. It is designed to make measurements of radioligand binding, a form of binding reporter, as detected with scintillation counting signals by Filter-based radiodetection technology.Data from the assay component NVS_MP_rPBR was analyzed into 1 assay endpoint. This assay endpoint, NVS_MP_rPBR, was analyzed in the positive analysis fitting direction relative to DMSO as the negative control and baseline of activity. Using a type of binding reporter, loss-of-signal activity can be used to understand changes in the binding as they relate to the gene Tspo. Furthermore, this assay endpoint can be referred to as a primary readout, because the performed assay has only produced 1 assay endpoint. To generalize the intended target to other relatable targets, this assay endpoint is annotated to the transporter intended target family, where the subfamily is cholesterol transporter.
Sequence of rat Peripheral-type Benzodiazepine Receptor (PBR), Tspo (gene 24230) (P16257 whole entry, looked up): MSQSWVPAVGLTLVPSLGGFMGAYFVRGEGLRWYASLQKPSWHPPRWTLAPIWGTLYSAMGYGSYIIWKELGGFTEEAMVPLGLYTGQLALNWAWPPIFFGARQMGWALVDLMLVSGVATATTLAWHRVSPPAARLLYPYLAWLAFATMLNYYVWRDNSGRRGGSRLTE
Binding assays used specific radioligands (tritiated, iodinated) with non-radioactive competitive displacement ligands in agonist or antagonist protocols (as indicated) and various reference compounds and inhibitors to titrate specific binding to receptors and transporters. Most enzyme assays (CYPs, kinases, phosphatases, proteases, HDACs) used recombinant protein and specific substrates (fluorescence mostly, some colorimetric and radioactive) and inhibitors, followed by a biochemical separation of substrate and product. All assays for the biochemical HTS were initially run in duplicate at a single concentration (10 uM for CYP450 assays and 25 uM for all others). […] Each assay was run with positive and negative controls, and concurrent controls on every plate. The follow-up (secondary) screen tested active chemical-pairs in concentration series, as well as a few additional assays not tested in the primary screen, some selected negative inactives, and several cases re-run in the concentration series for confirmatory purposes.
As for `CCc1cc(SCc2sc(-c3ccc(C(F)(F)F)cc3)nc2CN2CCN(c3ccc(OC)cc3)CC2)ccc1OCC(=O)O`, the AC50 was 1.81 µM (active). Regarding `CCn1nc(Cc2ccccc2)cc1C1CCN(C[C@H]2C[C@H](N(C)[C@@H](C(=O)O)C(C)C)C[C@@H]2c2cccc(F)c2)CC1`, the result was inactive.

Turning to `COc1ccc2sc(C(=O)Nc3nnn[nH]3)c(OC(C)C)c2c1`, the AC50 is 25 µM (active). On the same count and under the same terms, for `Cn1c(=O)cc(Oc2ccc(F)cc2F)c2cnc(NCC(C)(C)O)nc21` the value was 9.69 µM (active); for `Cc1c(-c2cccnc2)c2ccccc2n1CCCCC(=O)O`, 9.13 µM (active); for `CCOc1cccc(-n2cc(C(=O)N3CCN(c4cc(C(=O)O)c5ccccc5c4)CC3)nc2-c2ccc(C)cc2)c1`, 9.73 µM (active). The same measure, in the same setting: for `COc1cccc(-c2ccc(/C=C\CN3CCCCCC3)cc2Cl)c1` the value was 8.04 µM (active).

As to `O=C(O)c1cc(N=Nc2ccc(S(=O)(=O)Nc3ccccn3)cc2)ccc1O`, the AC50 is 0.655 µM (active). Regarding `O=P(OC(CCl)CCl)(OC(CCl)CCl)OC(CCl)CCl`, the AC50 is 2.36 µM (active). The same measure, in the same setting: for `COc1ccc(-n2nc(C(F)F)cc2-c2ccc(S(C)=O)cc2)cc1` (stereo unspecified) the value was 14.7 µM (active); for `O=C(OC[C@H]1O[C@@H](OC(=O)c2cc(O)c(O)c(OC(=O)c3cc(O)c(O)c(O)c3)c2)[C@H](OC(=O)c2cc(O)c(O)c(OC(=O)c3cc(O)c(O)c(O)c3)c2)[C@@H](OC(=O)c2cc(O)c(O)c(OC(=O)c3cc(O)c(O)c(O)c3)c2)[C@@H]1OC(=O)c1cc(O)c(O)c(OC(=O)c2cc(O)c(O)c(O)c2)c1)c1cc(O)c(O)c(OC(=O)c2cc(O)c(O)c(O)c2)c1`, 0.715 µM (active).
